# Reference: PubChem BioAssay AID1159580 (chemical genetic matrix, 2015)
# “And” between values parts separate entries of the source, which are not always exact repeats. Equal values may be shown once. In all, about 5,500 compounds went through this assay and about 2,000 (36%) were called active. About 18% were inconclusive and are not listed. The list shows a part of the results. Values without a mark were called inactive. No stated cut-off is given here; in the data, active means normalized growth mostly below about 0.91 (no sharp cut-off); inconclusive means no clear call, values can overlap the other calls; inactive means mostly above about 0.92.
# Assay: chemical genetic growth profiling, strain panel (AID 1159580);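 further: tested at 20 µM; growth read once vehicle control cultures reached saturation at 30 °C; 1 = growth at the plate median or of vehicle wells; lower values mean less growth of the strain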
# Settings: S. cerevisiae deletion strains, growth OD
smiles,measurement,setting,value
COc1cc(C)c(C(=O)Oc2cc(C)c(C(=O)O)c(O)c2C)c(OC)c1C,normalized growth,"locus YAL021C, strain ccr4, active compounds read low",1.01
same,normalized growth,"locus YAL026C, strain drs2, active compounds read low",0.965
same,normalized growth,"locus YAL030W, strain snc1, active compounds read low",0.994
same,normalized growth,"locus YBL061C, strain skt5, active compounds read low",0.987
same,normalized growth,"locus YBR009C, strain hhf1, active compounds read low",0.91
same,normalized growth,"locus YBR021W, strain FUR4, active compounds read low",0.995
same,normalized growth,"locus YBR023C, strain chs3, active compounds read low",0.983
same,normalized growth,"locus YBR171W, strain sec66, active compounds read low",0.969
same,normalized growth,"locus YBR229C, strain ROT2, active compounds read low",0.993
same,normalized growth,"locus YBR231C, strain swc5, active compounds read low",0.98
same,normalized growth,"locus YBR279W, strain paf1, active compounds read low",0.995
same,normalized growth,"locus YCL011C, strain gbp2, active compounds read low",0.968
same,normalized growth,"locus YCL016C, strain dcc1, active compounds read low",0.986
same,normalized growth,"locus YCL029C, strain bik1, active compounds read low",1.02
same,normalized growth,"locus YCL061C, strain MRC1, active compounds read low",0.974
same,normalized growth,"locus YCL069W, strain vba3, active compounds read low",0.976
same,normalized growth,"locus YCR088W, strain abp1, active compounds read low",0.994
same,normalized growth,"locus YDL005C, strain med2, active compounds read low",0.992
same,normalized growth,"locus YDL035C, strain GPR1, active compounds read low",0.991
same,normalized growth,"locus YDL040C, strain nat1, active compounds read low",0.974
same,normalized growth,"locus YDL074C, strain BRE1, active compounds read low",0.982
same,normalized growth,"locus YDL101C, strain DUN1, active compounds read low",1.02
same,normalized growth,"locus YDL134C, strain PPH21, active compounds read low",1.02
same,normalized growth,"locus YDL185W, strain tfp1, active compounds read low",1.02
same,normalized growth,"locus YDL192W, strain arf1, active compounds read low",1
same,normalized growth,"locus YDR001C, strain nth1, active compounds read low",0.972
same,normalized growth,"locus YDR069C, strain doa4, active compounds read low",0.993
same,normalized growth,"locus YDR101C, strain arx1, active compounds read low",1.01
same,normalized growth,"locus YDR137W, strain rgp1, active compounds read low",0.906
same,normalized growth,"locus YDR159W, strain sac3, active compounds read low",0.89
same,normalized growth,"locus YDR162C, strain NBP2, active compounds read low",0.98
same,normalized growth,"locus YDR195W, strain ref2",0.966
same,normalized growth,"locus YDR297W, strain sur2, active compounds read low",0.988
same,normalized growth,"locus YDR318W, strain mcm21, active compounds read low",1
same,normalized growth,"locus YDR334W, strain swr1, active compounds read low",1
same,normalized growth,"locus YDR335W, strain msn5, active compounds read low",0.993
same,normalized growth,"locus YDR388W, active compounds read low",1.01
same,normalized growth,"locus YDR392W, strain spt3, active compounds read low",0.479 (active)
same,normalized growth,"locus YDR502C, strain sam2, active compounds read low",1
same,normalized growth,"locus YEL003W, strain gim4, active compounds read low",0.968
same,normalized growth,"locus YEL037C, strain rad23, active compounds read low",0.982
same,normalized growth,"locus YEL061C, strain CIN8 (second series), active compounds read low",0.982
same,normalized growth,"locus YEL061C, strain CIN8, active compounds read low",1
same,normalized growth,"locus YER015W, strain faa2, active compounds read low",0.99
same,normalized growth,"locus YER016W, strain bim1, active compounds read low",0.984
same,normalized growth,"locus YER110C, active compounds read low",1.02
same,normalized growth,"locus YER111C, strain swi4, active compounds read low",0.97
same,normalized growth,"locus YER155C, strain BEM2 (second series), active compounds read low",0.708 (active)
same,normalized growth,"locus YER155C, strain BEM2, active compounds read low",1
same,normalized growth,"locus YER167W, strain BCK2, active compounds read low",0.999
same,normalized growth,"locus YFR010W, strain ubp6, active compounds read low",0.991
same,normalized growth,"locus YGL078C, strain dbp3, active compounds read low",0.986
same,normalized growth,"locus YGL086W, strain mad1, active compounds read low",1.02
same,normalized growth,"locus YGL167C, strain pmr1, active compounds read low",0.964
same,normalized growth,"locus YGL173C, strain kem1, active compounds read low",0.975
same,normalized growth,"locus YGL227W, strain vid30, active compounds read low",0.969
same,normalized growth,"locus YGL240W, strain doc1, active compounds read low",0.941
same,normalized growth,"locus YGL248W, strain PDE1, active compounds read low",1.01
same,normalized growth,"locus YGL253W, strain hxk2, active compounds read low",0.949
same,normalized growth,"locus YGR078C, strain PAC10, active compounds read low",0.992
same,normalized growth,"locus YGR135W, strain pre9, active compounds read low",1
same,normalized growth,"locus YGR252W, strain gcn5, active compounds read low",0.905
same,normalized growth,"locus YHR013C, strain ard1, active compounds read low",0.887
same,normalized growth,"locus YHR027C, strain rpn1, active compounds read low",1
same,normalized growth,"locus YHR030C, strain SLT2, active compounds read low",1.02 and 0.932
same,normalized growth,"locus YHR079C, strain IRE1 (second series), active compounds read low",1.02
same,normalized growth,"locus YHR079C, strain IRE1, active compounds read low",0.845 (active)
same,normalized growth,"locus YHR094C, strain hxt1, active compounds read low",1.01
same,normalized growth,"locus YHR129C, strain ARP1, active compounds read low",1.01
same,normalized growth,"locus YHR142W, strain chs7, active compounds read low",0.994
same,normalized growth,"locus YHR200W, strain rpn10, active compounds read low",1
same,normalized growth,"locus YIL066C, strain RNR3, active compounds read low",1
same,normalized growth,"locus YIL073C, strain SPO22, active compounds read low",1.06
same,normalized growth,"locus YIL125W, strain kgd1, active compounds read low",0.996
same,normalized growth,"locus YIR030C, strain dcg1, active compounds read low",1.01
same,normalized growth,"locus YJL092W, strain hpr5, active compounds read low",0.983
same,normalized growth,"locus YJL095W, strain BCK1 (second series), active compounds read low",0.988
same,normalized growth,"locus YJL095W, strain BCK1, active compounds read low",0.998 and 0.884
same,normalized growth,"locus YJL115W, strain asf1, active compounds read low",0.991
same,normalized growth,"locus YJL129C, strain trk1, active compounds read low",0.867 (active)
same,normalized growth,"locus YJL134W, strain LCB3, active compounds read low",1.01
same,normalized growth,"locus YJL154C, strain vps35, active compounds read low",0.979
same,normalized growth,"locus YJL164C, strain tpk1, active compounds read low",0.993
same,normalized growth,"locus YJL166W, strain qcr8, active compounds read low",0.953
same,normalized growth,"locus YJL168C, strain set2, active compounds read low",1
same,normalized growth,"locus YJL187C, strain SWE1 (second series), active compounds read low",1.03
same,normalized growth,"locus YJL187C, strain SWE1, active compounds read low",0.993
same,normalized growth,"locus YJR043C, strain POL32, active compounds read low",0.998
same,normalized growth,"locus YJR066W, strain TOR1, active compounds read low",0.975
same,normalized growth,"locus YJR075W, strain HOC1, active compounds read low",1.01
same,normalized growth,"locus YKL009W, strain mrt4, active compounds read low",0.992
same,normalized growth,"locus YKL068W, active compounds read low",1
same,normalized growth,"locus YKL085W, strain MDH1 (second series), active compounds read low",0.995
same,normalized growth,"locus YKL085W, strain MDH1, active compounds read low",0.995
same,normalized growth,"locus YKL160W, strain elf1, active compounds read low",0.991
same,normalized growth,"locus YKL190W, strain CNB1, active compounds read low",1.01
same,normalized growth,"locus YKR001C, strain vps1, active compounds read low",0.956
same,normalized growth,"locus YKR026C, strain gcn3, active compounds read low",0.979
same,normalized growth,"locus YKR091W, strain srl3, active compounds read low",0.981
same,normalized growth,"locus YLL001W, strain dnm1, active compounds read low",1
same,normalized growth,"locus YLL026W, active compounds read low",0.968
same,normalized growth,"locus YLL041C, strain sdh2, active compounds read low",0.982
same,normalized growth,"locus YLR027C, strain aat2, active compounds read low",0.991
same,normalized growth,"locus YLR039C, strain RIC1, active compounds read low",1.03
same,normalized growth,"locus YLR058C, strain SHM2, active compounds read low",1.01
same,normalized growth,"locus YLR102C, strain apc9, active compounds read low",1.02
same,normalized growth,"locus YLR113W, strain HOG1, active compounds read low",0.557 (active)
same,normalized growth,"locus YLR221C, strain rsa3, active compounds read low",1.01
same,normalized growth,"locus YLR258W, strain gsy2, active compounds read low",0.947
same,normalized growth,"locus YLR262C, strain YPT6 (second series), active compounds read low",0.943
same,normalized growth,"locus YLR262C, strain YPT6, active compounds read low",1.03
same,normalized growth,"locus YLR268W, strain sec22, active compounds read low",1.03
same,normalized growth,"locus YLR320W, strain mms22, active compounds read low",0.859 (active)
same,normalized growth,"locus YLR330W, strain CHS5, active compounds read low",1.01
same,normalized growth,"locus YLR342W, strain FKS1 (second series), active compounds read low",0.985
same,normalized growth,"locus YLR342W, strain FKS1, active compounds read low",0.978
same,normalized growth,"locus YLR357W, strain rsc2, active compounds read low",0.94
same,normalized growth,"locus YLR370C, strain arc18, active compounds read low",0.999
same,normalized growth,"locus YLR371W, strain rom2, active compounds read low",1.02
same,normalized growth,"locus YLR384C, strain iki3, active compounds read low",0.992
same,normalized growth,"locus YLR418C, strain cdc73, active compounds read low",0.859
same,normalized growth,"locus YML016C, strain PPZ1, active compounds read low",1.01
same,normalized growth,"locus YML032C, strain rad52, active compounds read low",0.985
same,normalized growth,"locus YML120C, strain ndi1, active compounds read low",0.971
same,normalized growth,"locus YML124C, strain tub3, active compounds read low",1.01
same,normalized growth,"locus YMR058W, strain fet3, active compounds read low",0.984
same,normalized growth,"locus YMR078C, strain ctf18, active compounds read low",1
same,normalized growth,"locus YMR125W, strain sto1, active compounds read low",0.912
same,normalized growth,"locus YMR129W, active compounds read low",0.97
same,normalized growth,"locus YMR205C, strain PFK2, active compounds read low",0.852 (active)
same,normalized growth,"locus YMR223W, strain ubp8, active compounds read low",0.994
same,normalized growth,"locus YMR231W, strain pep5, active compounds read low",0.988
same,normalized growth,"locus YMR307W, strain GAS1, active compounds read low",0.978
same,normalized growth,"locus YNL067W, strain RPL9B, active compounds read low",1.04
same,normalized growth,"locus YNL071W, strain lat1, active compounds read low",0.869 (active)
same,normalized growth,"locus YNL128W, strain TEP1, active compounds read low",1.03
same,normalized growth,"locus YNL153C, strain GIM3, active compounds read low",1.01
same,normalized growth,"locus YNL183C, strain NPR1, active compounds read low",0.955
same,normalized growth,"locus YNL209W, strain ssb2, active compounds read low",1
same,normalized growth,"locus YNL233W, strain BNI4, active compounds read low",1
same,normalized growth,"locus YNL248C, strain rpa49, active compounds read low",1.01
same,normalized growth,"locus YNL250W, strain rad50, active compounds read low",1.03
same,normalized growth,"locus YNL271C, strain bni1, active compounds read low",1.01
same,normalized growth,"locus YNL298W, strain CLA4, active compounds read low",0.934
same,normalized growth,"locus YNL307C, strain MCK1, active compounds read low",1
same,normalized growth,"locus YNL322C, strain KRE1 (second series), active compounds read low",0.996
same,normalized growth,"locus YNL322C, strain KRE1, active compounds read low",1
same,normalized growth,"locus YNR049C, strain mso1, active compounds read low",0.978
same,normalized growth,"locus YNR052C, strain pop2, active compounds read low",1
same,normalized growth,"locus YOL012C, strain htz1",1.06
same,normalized growth,"locus YOL147C, strain pex11, active compounds read low",1.01
same,normalized growth,"locus YOR001W, strain rrp6, active compounds read low",0.989
same,normalized growth,"locus YOR061W, strain CKA2, active compounds read low",1.01
same,normalized growth,"locus YOR069W, strain VPS5, active compounds read low",1.02
same,normalized growth,"locus YOR070C, strain gyp1, active compounds read low",0.983
same,normalized growth,"locus YOR080W, strain dia2, active compounds read low",0.997
same,normalized growth,"locus YOR083W, strain WHI5, active compounds read low",1.03
same,normalized growth,"locus YOR106W, strain vam3, active compounds read low",1
same,normalized growth,"locus YOR136W, strain idh2, active compounds read low",1.02
same,normalized growth,"locus YOR144C, strain elg1, active compounds read low",1.01
same,normalized growth,"locus YOR184W, strain ser1, active compounds read low",0.986
same,normalized growth,"locus YOR231W, strain MKK1, active compounds read low",0.777 (active)
same,normalized growth,"locus YOR265W, strain rbl2, active compounds read low",0.992
same,normalized growth,"locus YOR270C, strain vph1, active compounds read low",0.928
same,normalized growth,"locus YOR290C, strain snf2, active compounds read low",0.931
same,normalized growth,"locus YOR316C, strain cot1, active compounds read low",1.01
same,normalized growth,"locus YPL051W, strain arl3, active compounds read low",1
same,normalized growth,"locus YPL055C, strain LGE1, active compounds read low",1.01
same,normalized growth,"locus YPL078C, strain atp4, active compounds read low",0.986
same,normalized growth,"locus YPL106C, strain sse1, active compounds read low",0.974
same,normalized growth,"locus YPL240C, strain hsp82, active compounds read low",0.979
same,normalized growth,"locus YPL241C, strain CIN2, active compounds read low",0.995
same,normalized growth,"locus YPL256C, strain CLN2, active compounds read low",0.917
same,normalized growth,"locus YPR119W, strain clb2, active compounds read low",1.01
same,normalized growth,"locus YPR141C, strain kar3, active compounds read low",1.03
same,normalized growth,"locus YPR163C, strain tif3, active compounds read low",1.01
same,normalized growth,"locus YPR167C, strain met16, active compounds read low",1.01
same,normalized growth,"strain wtn01, active compounds read low",1.04
